PubChem BioAssay (NCATS)
Records with an inconclusive call do not appear. Entries that show only a call come without a potency. Values without a mark were called inactive. The source made the active and inactive calls. Calls follow the shape of the dose curve; as a rule, active = well fitted curve in the direction sought with a large enough effect; inconclusive = small, poorly fitted or top-dose-only effect, or another doubt; inactive = no such curve, though single readings can be large; an effect the other way counts as inactive or inconclusive.

Legend:
[1] = system: Zika virus NS2B-NS3 protease (unlinked); assay: Optimization of GU AMC qHTS for Zika virus inhibitors: Unlinked NS2B-NS3 protease assay (AID 1347151); also: nearly all actives have a fitted effect of over 80% in size; also: potency is read from the fitted curve at half-maximal effect
Procedure, shortened: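 In this qHTS, compounds acted on 25 nM unlinked Zika NS2B–NS3 in pH 8.0 Tris/Tween buffer. Cleavage of an AMC peptide ran 15 min at room temperature, to about 20% conversion.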

[2] = target: Lysine-specific demethylase 5B (Homo sapiens) (UniProt Q9UGL1); assay: Optimization screen for KDM5B Histone Demethylases FDH coupled qHTS against the LOPAC library (AID 1347166)
Procedure, shortened: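 KDM5BDeltaAP (200nM final) in 50mM HEPES pH 7.5, 0.01% Tween-20 was preincubated with compound for 10 min at room temperature. A substrate mix of 12.5uM H3K4Me3, 25uM a-ketoglutarate, ascorbate, Fe2+, NAD+ and formaldehyde dehydrogenase was then added. NADH fluorescence (340/450 nm) was read initially and after 30 min.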

[3] = system: Zika virus NS2B-NS3 protease; assay: Primary screen GU AMC qHTS for Zika virus inhibitors (AID 1347154); also: nearly all actives have a fitted effect of over 70% in size
Procedure, shortened: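 Unlinked Zika NS2B hydrophilic domain–NS3 protease complex at 25 nM in 10 mM Tris-HCl pH 8.0, 0.01% Tween 20, with an AMC peptide substrate. Fluorescence change (340/450 nm) over 15 min at room temperature, normalized to controls, fitted to 4-parameter Hill.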

[4] = system: Zika virus NS2B-NS3 protease (unlinked complex); assay: Primary screen GU Rhodamine qHTS for Zika virus inhibitors: Unlinked NS2B-NS3 protease assay (AID 1347159); also: nearly all actives have a fitted effect of over 60% in size
Procedure, shortened: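 Enzyme 25 nM in Tris-HCl pH 8.0 + 0.01% Tween 20; compounds up to 114 microM, 15 min RT dark; + Rhod110 substrate 1.5 microM; read t0 and 15 min; delta fluorescence → % inhibition → 4-parameter Hill fit.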

[5] = system: Zika virus NS2B-NS3 protease (linked construct); assay: Primary screen NINDS Rhodamine qHTS for Zika virus inhibitors (AID 1347160); also: nearly all actives have a fitted effect of over 55% in size
Procedure, shortened: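 Enzyme (25 nM, linked NS2B-NS3) was preincubated 15 min with compound in 10 mM Tris-HCl pH 8.0, 0.01% Tween 20. Rhodamine110 substrate (1.5 microM) was then added and fluorescence read at start and after 15 min.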

Sequence of Lysine-specific demethylase 5B (Homo sapiens) (Q9UGL1 whole entry, looked up): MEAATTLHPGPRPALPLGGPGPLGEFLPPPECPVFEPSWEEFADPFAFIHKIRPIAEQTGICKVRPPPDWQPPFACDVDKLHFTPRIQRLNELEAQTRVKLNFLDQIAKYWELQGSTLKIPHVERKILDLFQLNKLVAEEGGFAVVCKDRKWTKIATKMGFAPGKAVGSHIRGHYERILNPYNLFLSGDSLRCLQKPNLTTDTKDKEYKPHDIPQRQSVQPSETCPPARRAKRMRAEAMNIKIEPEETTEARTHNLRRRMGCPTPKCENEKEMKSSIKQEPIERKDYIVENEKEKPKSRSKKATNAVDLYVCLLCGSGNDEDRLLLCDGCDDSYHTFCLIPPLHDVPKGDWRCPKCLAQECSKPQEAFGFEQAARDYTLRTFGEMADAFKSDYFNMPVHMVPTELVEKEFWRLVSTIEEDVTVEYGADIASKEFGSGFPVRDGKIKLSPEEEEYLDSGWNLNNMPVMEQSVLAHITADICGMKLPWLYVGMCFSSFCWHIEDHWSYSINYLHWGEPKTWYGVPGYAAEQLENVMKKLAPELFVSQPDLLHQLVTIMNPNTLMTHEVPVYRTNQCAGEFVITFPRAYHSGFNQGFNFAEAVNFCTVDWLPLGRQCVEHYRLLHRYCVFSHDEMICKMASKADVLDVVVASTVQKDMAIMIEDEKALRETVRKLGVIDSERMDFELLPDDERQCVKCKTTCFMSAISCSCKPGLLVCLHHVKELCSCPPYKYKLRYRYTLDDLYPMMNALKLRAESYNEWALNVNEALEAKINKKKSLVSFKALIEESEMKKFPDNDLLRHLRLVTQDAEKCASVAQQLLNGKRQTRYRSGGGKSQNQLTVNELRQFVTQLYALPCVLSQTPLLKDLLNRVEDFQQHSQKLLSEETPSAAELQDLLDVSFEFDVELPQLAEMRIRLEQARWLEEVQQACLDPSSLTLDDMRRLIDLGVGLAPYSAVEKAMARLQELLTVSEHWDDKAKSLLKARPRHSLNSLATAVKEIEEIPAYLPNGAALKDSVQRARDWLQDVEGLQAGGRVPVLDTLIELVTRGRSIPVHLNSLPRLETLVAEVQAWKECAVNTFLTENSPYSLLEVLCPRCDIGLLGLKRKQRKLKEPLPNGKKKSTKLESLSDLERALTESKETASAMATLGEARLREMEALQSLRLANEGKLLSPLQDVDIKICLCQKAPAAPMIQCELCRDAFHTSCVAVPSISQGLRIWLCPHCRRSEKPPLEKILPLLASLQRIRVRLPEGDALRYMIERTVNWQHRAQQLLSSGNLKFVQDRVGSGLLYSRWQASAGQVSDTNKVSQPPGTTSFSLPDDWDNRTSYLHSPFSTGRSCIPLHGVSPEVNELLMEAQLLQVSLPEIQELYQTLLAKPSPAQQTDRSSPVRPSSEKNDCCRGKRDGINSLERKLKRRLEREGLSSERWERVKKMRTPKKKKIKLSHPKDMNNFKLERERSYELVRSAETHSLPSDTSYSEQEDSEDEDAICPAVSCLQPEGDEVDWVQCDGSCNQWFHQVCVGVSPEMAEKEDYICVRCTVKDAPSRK

CN(C)c1nc(N)c(C(=O)N=C(N)N)nc1Cl
Potency [1]: inactive | outcome [2]: inactive

CN(C)C(N)=NCCC[C@H](N)C(=O)O
Potency [1]: inactive | outcome [2]: inactive

Brc1c(Br)c(Br)c2n[nH]nc2c1Br
Potency [1]: 26.7 µM (active) | outcome [2]: inactive

O=C(c1ccc(Cl)cc1)N1CCN(c2ccc([N+](=O)[O-])c3ncccc23)CC1
Potency [1]: inactive | outcome [2]: inactive

NC(=S)c1ccc[n+]([C@@H]2O[C@@H](COP(=O)([O-])OP(=O)(O)OC[C@H]3O[C@@H](n4cnc5c(N)ncnc54)[C@H](OP(=O)(O)O)[C@@H]3O)C(O)C2O)c1 (some centres not stated)
Potency [1]: inactive | outcome [2]: inactive

CCC1C(=O)OCC1Cc1cncn1C (configuration not stated)
Potency [1]: inactive | Potency [3]: inactive | outcome [2]: inactive

Fc1cccc(/C=N/N=C/c2cccc(F)c2)c1
Potency [1]: inactive | outcome [2]: inactive

OC[C@H]1O[C@@H](n2cnc3c(NC4CCCC4)ncnc32)[C@H](O)[C@@H]1O
Potency [1]: inactive | Potency [3]: inactive | outcome [2]: inactive

CN1CCc2cccc3c2C1Cc1ccc(O)c(O)c1-3 (configuration not stated)
Potency [1]: 26.7 µM (active) | outcome [2]: inactive

CC(=O)SCC[N+](C)(C)C
Potency [1]: inactive | outcome [2]: inactive

NC[C@H]1O[C@@H](n2cnc3c(N)ncnc32)[C@H](O)[C@@H]1O
Potency [1]: inactive | outcome [2]: inactive

NC(N)=NC(=O)c1nc(Cl)c(N2CCCCCC2)nc1N
Potency [1]: inactive | outcome [2]: inactive

COC(=O)c1c(C)[nH]c(C)c1C(=O)c1ccccc1Cc1ccccc1
Potency [1]: inactive | Potency [3]: inactive | outcome [2]: inactive

O=c1[nH]c2cc([N+](=O)[O-])c([N+](=O)[O-])cc2[nH]c1=O
Potency [1]: inactive | Potency [3]: inactive | outcome [2]: inactive

CCCN(CC1CC1)c1nc(C)nc(Nc2c(Cl)cc(Cl)cc2Cl)c1Cl
Potency [1]: inactive | Potency [3]: inactive | outcome [2]: inactive

Nc1ncnc2c1ncn2[C@@H]1O[C@H](COP(=O)(O)OP(=O)(O)OP(=O)(O)OP(=O)(O)OC[C@@H]2O[C@H](n3cnc4c(N)ncnc43)[C@@H](O)[C@H]2O)[C@@H](O)[C@H]1O
Potency [1]: inactive | Potency [3]: inactive | outcome [2]: inactive

NCC1OC(O[C@H]2[C@H](O)[C@@H](OC3C(O)C(N)CC(N)C3OC3OC(CO)C(O)C(O)C3N)O[C@@H]2CO)C(N)C(O)C1O (some centres not stated)
Potency [1]: inactive | outcome [2]: inactive

CCNc1nc2c(ncn2[C@H]2C[C@H](O)[C@@H](CO)O2)c(=O)[nH]1
Potency [1]: inactive | Potency [4]: inactive | Potency [5]: inactive

O=C(O)c1cc(=O)c2c(Cl)cc(Cl)cc2[nH]1
Potency [1]: inactive | Potency [3]: inactive | outcome [2]: inactive

NCCCCC(=O)O
Potency [1]: inactive | outcome [2]: inactive

S=C(S)OC1CC2CC1C1CCCC21 (configuration not stated)
Potency [1]: inactive | outcome [2]: inactive

O=P(O)(O)C(Cl)(Cl)P(=O)(O)O
Potency [1]: inactive | outcome [2]: inactive

C=CC(C)=C[C@@]1(C)SC(=O)C(C)=C1O
Potency [1]: inactive | outcome [2]: inactive

NCCCS(=O)(=O)O
Potency [1]: inactive | outcome [2]: inactive

CCN1/C(=C/C(C)=O)Sc2ccc(OC)cc21
Potency [1]: inactive | outcome [2]: inactive

Clc1ccc(N2CCN(Cc3c[nH]c4ncccc34)CC2)cc1
Potency [3]: inactive | outcome [2]: inactive

CC(=O)SCC(CC(=O)c1ccc(C)cc1)C(=O)O (configuration not stated)
Potency [3]: inactive | Potency [4]: inactive | Potency [5]: inactive

CCNC(=O)[C@H]1O[C@@H](n2cnc3c(N)nc(NCCc4ccc(CCC(=O)O)cc4)nc32)[C@H](O)[C@@H]1O
Potency [4]: inactive | Potency [5]: inactive

CN1[C@@H]2CC[C@H]1CC(OC(=O)C(CO)c1ccccc1)C2 (some centres not stated)
Potency [4]: inactive | Potency [5]: inactive
